These results are taken from PubChem BioAssay (NCI).

Structures are written as SMILES. This is part of a sample that, as a whole, favours compounds with a hit. Of some 83,000 tested, about 20% had one in any assay.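 For each line, cells grew in 96-well plates with the test compound present at a single concentration for 48 hours.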 Values without a mark were called inactive. The source made the active and inactive calls. Rule for the calls: active = growth percent below 10; inactive = the rest.

For the experiment, the system named is MDA-MB-468 breast. Put plainly: NCI-60 one-dose screen, 48 h (100 = growth as untreated, 0 = no growth, -100 = all killed). Particulars: 10 µM unless noted.
Take `O=C(Nc1ccc(-n2cc(-c3ccncc3)c(-c3ccc(Cl)c(O)c3)n2)cc1)Nc1cc(C(F)(F)F)cc(C(F)(F)F)c1`: the growth was 13.9%.

Regarding `O=C(c1ccc(-c2ccccc2)cc1)c1ccc([N+](=O)[O-])cc1`, the growth is 108%.

Take `CC(=O)c1ccc(-n2cc(CN3CCN(c4cc5c(cc4F)c(=O)c(C(=O)O)cn5C4CC4)CC3)nn2)cc1`: the growth is 72.5%.

With `O=C(Nc1ccc(Oc2ccc(F)cc2)c(Cl)c1)c1cccnc1`, the growth is 57.2%.

With `CN1CCN(c2ccc(NC(=O)c3nc4ccc5[nH]ncc5c4c4c3CCCC4)cc2C(F)(F)F)CC1`, the growth is 44%.

Consider `COC(=O)c1sccc1-c1cc(O)c(C(=O)Nc2ccccc2)s1`, for which the growth was 85.4%.

As for `O=C1/C(=C/c2ccccc2)CN(C(=O)c2cccnc2)C/C1=C\c1ccccc1`, the growth was -49.2% (active).

As to `CSc1nc2c(c(=O)n1C)CN(Cc1ccccc1)C(=O)CN2`, the growth was 71.3%.

Regarding `COc1cc(-c2ccc3cc(OC)c(OC)c(OC)c3c2)cc(OC)c1OC`, the growth is 31.6%.

On to `Cn1c(NCCc2ccc(O)c(O)c2)nc2c1c(=O)n(Cc1ccc(Cl)cc1)c(=O)n2C`, for which the growth was 19.4%.

For `COC(=O)c1nc(N)nc(C(=O)OC)c1C(=O)c1cccc2ccccc12`, the growth was 97.6%.

As for `CN(C)c1ccc(/C=c2\s/c(=C\C(=O)C(C)(C)C)[nH]c2=O)cc1`, the growth was 109%.

Consider `Cc1oc(-c2ccccc2Cl)cc1C(=O)Nc1ccc(S(N)(=O)=O)cc1`, for which the growth was 109%.

`O=C1/C(=C/c2ccc(F)cc2)CN(C(=O)CCN2CCC(=NO)CC2)C/C1=C\c1ccc(F)cc1`: the growth is -41.6% (active).

Regarding `CC(C)(C)c1ccc(S(=O)(=O)N[C@H]2CC[C@H]3[C@@H]4CCc5cc(O)c([N+](=O)[O-])cc5[C@H]4CC[C@]23C)cc1`, the growth was 99.9%.

In the case of `O=C(NS(=O)(=O)c1ccccc1)n1cc(-c2ccncc2)c(-c2ccc(Cl)c(O)c2)n1`, the growth was 96.5%.

As for `COc1cccc(/C=C2\COc3ccc(O)c(O)c3C2=O)c1OC`, the growth was -19.2% (active).

Consider `Nc1cc(-c2c[nH]c3ccc(F)cc23)nc2cc(-c3c[nH]c4ccc(F)cc34)nn12`, for which the growth is 115%.

Take `C=CCOC(=O)C1=C(C)N(CC)C(=O)NC1c1c(Cl)n(C)c2ccccc12` (configuration not stated): the growth was 107%.

For the molecule `Brc1cnc2[nH]cc(-c3nnc(-c4ccccc4)o3)c2c1`, the growth is 60.3%.

Consider `CNC(=O)c1cc(Oc2ccc3c(c2)sc2nc(-c4ccc(N(C)C)cc4)cn23)ccn1`, for which the growth was 36.5%.

Regarding `O=C(COc1ccc(-c2nc3cc(Cl)c(Cl)cc3[nH]2)cc1)N=Nc1c(O)[nH]c2ccccc12`, the growth was -49.5% (active).

In the case of `CCCCCCCCCCCCCCCC[N+](C)(CCO)Cc1cnc[nH]1` (configuration not stated), the growth is -16% (active).

Take `Clc1ccccc1Nc1nnc(-c2ccncc2)s1`: the growth was 110%.

Turning to `COc1ccc(OC)c(NC=O)c1`, the growth was 97%.

As to `CC1(C)C(N)=Nc2cc(OCCCCN3Cc4ccccc4C3)c(OCC3CC3)cc21`, the growth is 42.2%.

`COc1cc(/C=C2\C(=O)Nc3ccccc32)ccc1OCc1ccc(F)cc1`: the growth is 102%.
